Laboratory results from PubChem BioAssay.
Active and inactive are the calls of the source. Unless noted, no rule for the calls is given here.

How the values were obtained:
[1] = system: XIP peptide (Xip251-270) binding; assay: XIP fragment 251-270 binding compounds – biochemical, small-molecule microarray, fluorescence 635/667 nm, 0.1 µg/mL protein, primary screen (AID 1182); conditions: fluorescent protein binding, 635 nm, higher = more signal, called active from +8 up or from −8 down
XIP peptide (Xip251-270) = assay: compounds binding XIP fragment 251-270 – biochemical, small-molecule microarray, fluorescence 635/667 nm, 0.5 µg/mL protein, primary screen (AID 1183); conditions: fluorescence 635 nm, higher = more signal
[2] = blood-stage malaria parasite viability loss – strain 3D7, DAPI fluorescence, 100 nL, primary screen (AID 1184);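 also: parasites grown inside human red blood cells in medium with human serum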; conditions: P. falciparum 3D7 growth, 3 d, higher = more signal
[3] = molecular target: Homeobox protein Hox-A13 (Mus musculus) (UniProt Q62424); assay: disruptors of Hoxa13 oligonucleotide interaction – biochemical, fluorescence polarization, labeled oligonucleotide, primary screen (AID 1185); conditions: Hoxa13:DNA binding, 15 min, higher = more signal, called active from +8 up or from −8 down
Homeobox protein Hox-A13 (Mus musculus), sequence (Q62424 whole entry, looked up): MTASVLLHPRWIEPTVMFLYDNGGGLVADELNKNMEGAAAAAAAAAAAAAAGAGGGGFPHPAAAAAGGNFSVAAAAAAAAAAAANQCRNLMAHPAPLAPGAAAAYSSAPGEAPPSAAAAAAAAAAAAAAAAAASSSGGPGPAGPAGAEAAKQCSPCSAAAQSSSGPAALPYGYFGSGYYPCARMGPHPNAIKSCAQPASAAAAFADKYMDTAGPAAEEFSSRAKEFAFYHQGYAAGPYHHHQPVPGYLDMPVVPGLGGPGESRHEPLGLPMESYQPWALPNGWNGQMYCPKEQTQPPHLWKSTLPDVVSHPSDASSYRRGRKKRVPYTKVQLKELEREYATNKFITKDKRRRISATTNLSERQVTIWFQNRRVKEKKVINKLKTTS

[4] = blockers of DNA damage checkpoint Chk1 activation – imaging, HeLa, hydroxyurea, phospho-Chk1 antibody, percent positive cells, primary screen (AID 1186); conditions: hydroxyurea-induced phospho-Chk1 immunofluorescence imaging, higher = more signal
[5] = blockers of DNA damage checkpoint Chk1 activation – imaging, HeLa, hydroxyurea, phospho-Chk1 nuclear intensity, primary screen (AID 1187); conditions: hydroxyurea-induced phospho-Chk1 immunofluorescence imaging, higher = more signal

Row | Structure (SMILES) | composite z-score [1] | composite z-score (XIP peptide (Xip251-270)) | z-score [2] | z-score [3] | z-score [4] | z-score [5]
1 | COCCn1c(C(=O)N2CCCC2)cc2c1C[C@H]1CN(C(=O)c3ccccc3)[C@@](Cc3ccccc3)(C(=O)OC)[C@@H]21 | 1.06 (inactive) | 0.857 | -1.22 | -6.05 (inactive) | 0.206 (inactive) | 0.412 (inactive)
2 | C=CCC(OC(C)=O)[C@@H]1[C@@H](N(Cc2ccc(-c3ccccc3)cc2)C(=O)c2ccc(-c3ccccc3)cc2)c2cc(OCCCO)ccc2N1C(=O)c1ccc2ccccc2n1 (stereo not given in full) | -0.649 (inactive) | 0.119 | -0.273 | -0.983 (inactive) | 0.0922 (inactive) | 0.352 (inactive)
3 | CCOC(=O)C[C@H]1[C@H](OC(=O)c2ccc(-c3ccccc3)cc2)[C@@H](NC(=O)CC(C)C)c2cc(OCCCO)ccc2N1C(=O)Cc1ccc(OC)cc1 | 0.364 (inactive) | -0.0598 | -0.0881 | -2.68 (inactive) | 0.568 (inactive) | 0.254 (inactive)
4 | N#Cc1ccc(C(O)C2C=CC3C(=O)NC(=O)C3N2Nc2ccccn2)cc1 (stereo not given) | -0.108 (inactive) | 0.669 | -0.557 | -1.11 (inactive) | -0.0275 (inactive) | 0.114 (inactive)
5 | CCCCC(O)C1C=CC2C(=O)NC(=O)C2N1Nc1ccccn1 (stereo not given) | -0.634 (inactive) | 0.146 | 0.993 | -1.21 (inactive) | 0.846 (inactive) | 0.318 (inactive)
6 | C=CC[C@@]1(C(=O)N(C)C)N=C(c2ccc(OCCCO)cc2)O[C@@H]1c1ccccc1 | 0.98 (inactive) | 0.425 | -0.76 | -6.79 (inactive) | 0.343 (inactive) | 0.0811 (inactive)
7 | CC(=O)NCCCC[C@@H]1NC(=O)[C@H]2C[C@@H](C(=O)NCCCCCC[N+](C)(C)C)[C@@H](c3ccc(O)cc3)N2C1=O | 0.265 (inactive) | 0.883 | -0.0467 | -2.81 (inactive) | -0.207 (inactive) | 0.0348 (inactive)
8 | [N-]=[N+]=NCc1ccccc1C[C@]1(C(=O)NCc2ccccc2)N=C(c2ccc(OCCCO)cc2)O[C@H]1c1ccccc1CN=[N+]=[N-] | 0.99 (inactive) | 0.628 | -2.24 | 4.04 (inactive) | -0.347 (inactive) | 0.0031 (inactive)
9 | CC(C)C[C@H]1NC(=O)[C@@H](C)NC(=O)[C@@]23C(=O)N[C@@H](Cc4ccccc4)C2[C@H](C)[C@@]2(C)O[C@H]2C3/C=C/C/C=C\CNC1=O (stereo not given in full) | 1.06 (inactive) | 0.679 | 0.234 | -6.94 (inactive) | 0.255 (inactive) | 0.0218 (inactive)
10 | COC(=O)Cn1c(C(=O)N(C)C)cc2c1C[C@H]1CN(C(=O)c3ccccc3)[C@@](Cc3ccc(OC)cc3)(C(=O)OC)[C@@H]21 | 1.28 (inactive) | 0.59 | -1.62 | -5.22 (inactive) | 0.0109 (inactive) | 0.295 (inactive)
11 | CC(C)C(=C=CC[C@@H](O)c1ccc(OCCO)cc1)CCO | 0.308 (inactive) | 0.222 | -2.09 | -2.38 (inactive) | -0.201 (inactive) | 1.37 (inactive)
12 | C#CCN(C/C=C/c1ccccc1)[C@H](CO[Si](C)(C)C(C)(C)C)c1ccccc1 | 0.141 (inactive) | 0.0247 | -0.775 | -0.229 (inactive) | 0.229 (inactive) | -0.274 (inactive)
13 | COC(=O)[C@@]1(Cc2ccccc2)[C@H]2c3cc(C(=O)N4CCCC4)n(Cc4ccc(C(F)(F)F)nc4)c3C[C@H]2CN1C(=O)c1ccccc1 | -0.0699 (inactive) | 0.723 | -1.11 | -3.13 (inactive) | -0.0659 (inactive) | 0.114 (inactive)
14 | COc1ccc(C#Cc2ccc3c(c2)[C@]2(C(=O)N3)[C@H](c3ccc(OCCO)cc3)N3[C@H](c4ccccc4)[C@H](c4ccccc4)OC(=O)[C@H]3[C@@H]2C(=O)O)cc1 | -0.436 (inactive) | 0.327 | -1.31 | -5.36 (inactive) | 0.36 (inactive) | 0.273 (inactive)
15 | CN1C(=O)[C@]2(CCC(=O)OC(C)(C)C)N=C(c3ccc(OCCCO)cc3)O[C@@H]2c2ccccc21 | 0.0974 (inactive) | 0.654 | -1.56 | -5.26 (inactive) | -0.0356 (inactive) | 0.25 (inactive)
16 | C=CC(CO)NC(=O)OCC1c2ccccc2-c2ccccc21 (stereo not given) | 1.62 (inactive) | 0.162 | 1.42 | 0.0393 (inactive) | 0.145 (inactive) | 0.42 (inactive)
17 | O=C1c2ccccc2[C@](Cc2ccccc2I)(C(=O)O)[C@H](c2ccc(CO)cc2)N1Cc1ccccc1 | 0.947 (inactive) | 0.754 | 0.387 | -4.44 (inactive) | -0.422 (inactive) | -0.204 (inactive)
18 | CC[C@H](C)C(=O)O[C@H]1CC[C@]2(C)C3=C(CCC2C1(C)C)[C@]1(C)CC[C@H]([C@H](C)CCCC(C)C)[C@@]1(C)CC3 (stereo not given in full) | 0.146 (inactive) | -0.273 | 0.231 | -1.34 (inactive) | -0.719 (inactive) | -0.829 (inactive)

Row | Structure (SMILES) | composite z-score [1] | composite z-score (XIP peptide (Xip251-270)) | z-score [2] | z-score [3] | z-score [4] | z-score [5]
19 | COCCOC(=O)N1C(=O)[C@@]2(c3cc(C#CC4=CCCCC4)ccc31)[C@H](C(=O)N1CCc3cc(OC)c(OC)cc3C1)[C@H]1C(=O)O[C@H](c3ccccc3)[C@H](c3ccccc3)N1[C@@H]2c1ccc(O)cc1 | 1.49 (inactive) | 0.795 | -1.8 | 0.129 (inactive) | -0.0825 (inactive) | 0.246 (inactive)
20 | CC(C)(C)N1CC=CC23O[C@@H]4/C=C\CCCOC(=O)C4[C@H]2C(=O)N(CCCCCCO)[C@@H]3C1=O (stereo not given in full) | 0.956 (inactive) | 0.346 | -0.136 | -4.63 (inactive) | 0.114 (inactive) | 1.32 (inactive)
21 | COCCOC(=O)N1C(=O)[C@@]2(c3cc(C#CCCO)ccc31)[C@H](C(=O)N1CCc3cc(OC)c(OC)cc3C1)[C@H]1C(=O)O[C@H](c3ccccc3)[C@H](c3ccccc3)N1[C@@H]2c1ccccc1OCCO | 0.21 (inactive) | 0.805 | -2.18 | 0.554 (inactive) | 0.0905 (inactive) | 0.534 (inactive)
22 | O=C1OCCC/C=C\[C@H]2OC34C=CCN(Cc5ccccc5)C(=O)[C@H]3N(CCCCCO)C(=O)[C@@H]4C12 (stereo not given in full) | 0.105 (inactive) | -0.6 | 0.259 | -5.04 (inactive) | -0.312 (inactive) | 0.249 (inactive)
23 | CC(C)C[C@H]1NC(=O)[C@@]23C(=O)N[C@@H](Cc4ccccc4)C2[C@H](C)[C@@]2(C)O[C@H]2C3/C=C/C/C=C\CNC(=O)[C@@H]2CCCN2C1=O (stereo not given in full) | 1.73 (inactive) | 0.0626 | 1.18 | -5.47 (inactive) | 0.216 (inactive) | 0.162 (inactive)
24 | COC(=O)C1=CC(CCCO)=CC(c2ccc(CN3CCCC3)cc2)N(Cc2sc3ccccc3c2Cl)C=C1C(=O)OC (stereo not given) | 4.74 (inactive) | 0.916 | -1.95 | -1.23 (inactive) | -0.438 (inactive) | -0.402 (inactive)
25 | Cc1ccc(F)cc1S(=O)(=O)N[C@@H]1CCN(Cc2ccc3c(c2)OCO3)C1 | 0.92 (inactive) | 0.321 | 0.531 | -3.75 (inactive) | -0.201 (inactive) | -0.271 (inactive)
26 | CC(C)CNC(=O)[C@@H]1c2ccccc2C(=O)N(C2Cc3ccccc3C2)[C@H]1c1ccc(CO)cc1 | 0.45 (inactive) | 0.509 | 0.134 | -2.36 (inactive) | -0.281 (inactive) | -0.121 (inactive)
27 | C=CC[C@@]1(C(=O)O)N=C(c2ccc(OCCCO)cc2)O[C@@H]1c1ccccc1CN=[N+]=[N-] | -0.207 (inactive) | 0.563 | -1.34 | -6.29 (inactive) | -0.222 (inactive) | -0.0145 (inactive)
28 | CN(C)CCCC[C@@H]1NC(=O)[C@@H]2C[C@H](C(=O)NCCCCCCNC(=O)CS)[C@H](c3cccc(OCCO)c3)N2C1=O | 0.602 (inactive) | 0.667 | -0.391 | -2.01 (inactive) | 0.134 (inactive) | -0.332 (inactive)
29 | CCCCC=C[C@@H](NC(=O)c1ccc(C(F)(F)F)cc1)c1ccccc1 | 0.0581 (inactive) | -0.11 | 0.185 | -3.7 (inactive) | -0.587 (inactive) | -1.16 (inactive)
30 | CCCCC(=C=CC[C@@H](O)c1cccc(OCCO)c1)C[C@@H](O)COCc1ccccc1 | -0.0344 (inactive) | 0.713 | -1.1 | -4.82 (inactive) | -0.255 (inactive) | 0.827 (inactive)
31 | CN(C)CCCCNC(=O)[C@H]1C[C@H]2C(=O)N[C@@H](Cc3ccccc3)C(=O)N2[C@H]1c1cccc(OCCO)c1 | -0.0743 (inactive) | -0.0022 | -0.0613 | -3.06 (inactive) | -0.826 (inactive) | -0.851 (inactive)
32 | Cc1c(-c2ccc(-c3ccc(Cl)c(Cl)c3)o2)nc(-c2ccccc2)c2c1CO[Si]2(C(C)C)C(C)C | 0.401 (inactive) | 0.761 | 0.962 | -1.48 (inactive) | 0.0151 (inactive) | -0.0709 (inactive)
33 | COC(=O)[C@@]1(Cc2ccc(F)cc2)[C@H]2c3cc(C(=O)N4CCCC4)n(CCO)c3C[C@H]2CN1C(=O)c1ccccc1 | -0.33 (inactive) | 0.676 | -1.26 | -5.44 (inactive) | -0.961 (inactive) | -0.836 (inactive)
34 | CN(C)CCCC[C@@H]1NC(=O)[C@H]2C[C@@H](C(=O)NCc3ccc(F)cc3)[C@@H](c3ccc(O)cc3)N2C1=O | 2.07 (inactive) | 0.934 | -0.057 | -1.36 (inactive) | 0.806 (inactive) | 1.32 (inactive)
35 | O=C1C2C=CC(C(O)c3cccs3)N(Nc3ccccc3)C2C(=O)N1c1ccccc1 (stereo not given) | 0.308 (inactive) | 0.171 | -0.459 | -2.56 (inactive) | -0.719 (inactive) | -0.649 (inactive)
